IL-1B inflam inh: qHTS for Inhibitors of Inflammasome Signaling: IL-1-beta AlphaLISA Primary Screen | THP-1 LPS/ATP IL-1B secretion, AlphaLISA, 16 h; active compounds read low | activity change, % at 57.5 µM | 4.7% of 360,000 active | AID 743279, 2014; in the data active = activity change below about -50%; inconclusive = mostly about -30% to -49%; note: % is set by controls: 0 for no effect and ±100 for the full control effect
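Secreted IL-1B measured by AlphaLISA bead assay after 16 h compound exposure of THP-1 cells; compounds (final up to 57.5 uM) added 1 h before LPS (250 ng/mL) and ATP (1.25 mM) stimulation; lower signal means less secretion.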
HepG2 viability: qHTS for Inhibitors of TGF-b: Cytotox Counterscreen; 0.76% of 410,000 active; Potency, µM (doses to about 46.1 µM), for the others: at the top dose activity change, negative = cytotoxicity, most hits filed as cytotoxic; HepG2 CAGA-GFP viability, ATP luminescence, 18 h; note: potency is the fitted concentration of half-maximal effect
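HepG2 CAGA-GFP cells (1000/well, DMEM with 1% FBS) received compound, then TGF-beta at 500 pg/mL final, and were incubated 18 hours at 37 degrees C. Viability was read by CellTiter-Glo luminescence. Media-only wells were set as complete cell-killing and DMSO as no toxicity.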
TGFb inhibitor: qHTS for Inhibitors of TGF-b; HepG2 CAGA-GFP TGF-b/SMAD3 reporter, GFP fluorescence, 18 h; TGF-beta stimulated, 500 pg/mL final; Potency, µM (titrated, usually from 46.1 µM), without a hit: top-dose activity, negative = inhibition, hits mostly inhibitors; 1.2% of 410,000 active; note: potency is the fitted concentration of half-maximal effect; % is set by controls: 0 for no effect and ±100 for the full control effect; nearly all actives have a fitted effect of over 65% in size
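Cell-based qHTS in HEPG2 carrying a CAGA-GFP Smad reporter; compounds added before 500 pg/mL final TGF-beta, 18 h incubation at 37 degrees C, GFP fluorescence quantified per cell by imaging cytometry.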
DT40 TDP1 CPT: qHTS for Inhibitors of human tyrosyl-DNA phosphodiesterase 1 (TDP1): qHTS in cells in presence of CPT. chicken DT40 Tdp1-/-;hTDP1 cells + 20 nM CPT, ATP luminescence, 48 h. Potency, µM (top dose mostly 46.2 µM), for inactives: at the top dose activity change, negative = growth inhibition, usual class: inhibitors. 12% of 420,000 active. AID 686979, 2013; note: potency is the fitted concentration of half-maximal effect; % is set by controls: 0 for no effect and ±100 for the full control effect; nearly all actives have a fitted effect of over 55% in size
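Chicken DT40 Tdp1-/- cells stably complemented with human TDP1 were seeded at 400 cells/well in medium containing 20 nM camptothecin, exposed to pin-transferred compounds, and grown at 37 °C for at least 48 hr. Viability was read as ATP luminescence.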
TDP1 cell noCPT: qHTS for Inhibitors of human tyrosyl-DNA phosphodiesterase 1 (TDP1): qHTS in cells in absence of CPT; DT40 Tdp1-/- hTDP1 cells, no CPT, ATP luminescence, 48 h; Potency, µM (highest dose often 46.2 µM), for inactives: top-dose activity change, negative = growth inhibition, hits mostly inhibitors; 15% of 420,000 active; AID 686978, 2013; note: potency is the fitted concentration of half-maximal effect; % is set by controls: 0 for no effect and ±100 for the full control effect; nearly all actives have a fitted effect of over 55% in size
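Chicken DT40 Tdp1-/- cells stably complemented with human TDP1 were seeded at 400 cells/well with DMSO in place of 20 nM camptothecin. After compound pinning, cells grew at least 48 hr at 37 °C; viability read by CellTiter-Glo luminescence.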
TDP1 block: qHTS Assay for Inhibitors of Tyrosyl-DNA Phosphodiesterase (TDP1). 0.28% of 350,000 active. Tyrosyl-DNA phosphodiesterase 1 (Homo sapiens), Q9NUW8. Potency, µM (series often up to 130 µM), inactives show at the top dose activity change, negative = inhibition, usual class: inhibitors. recombinant TDP1, AlphaScreen DNA substrate cleavage; note: potency is the fitted concentration of half-maximal effect; % is set by controls: 0 for no effect and ±100 for the full control effect; nearly all actives have a fitted effect of over 40% in size
Target sequence (Q9NUW8 whole entry, looked up): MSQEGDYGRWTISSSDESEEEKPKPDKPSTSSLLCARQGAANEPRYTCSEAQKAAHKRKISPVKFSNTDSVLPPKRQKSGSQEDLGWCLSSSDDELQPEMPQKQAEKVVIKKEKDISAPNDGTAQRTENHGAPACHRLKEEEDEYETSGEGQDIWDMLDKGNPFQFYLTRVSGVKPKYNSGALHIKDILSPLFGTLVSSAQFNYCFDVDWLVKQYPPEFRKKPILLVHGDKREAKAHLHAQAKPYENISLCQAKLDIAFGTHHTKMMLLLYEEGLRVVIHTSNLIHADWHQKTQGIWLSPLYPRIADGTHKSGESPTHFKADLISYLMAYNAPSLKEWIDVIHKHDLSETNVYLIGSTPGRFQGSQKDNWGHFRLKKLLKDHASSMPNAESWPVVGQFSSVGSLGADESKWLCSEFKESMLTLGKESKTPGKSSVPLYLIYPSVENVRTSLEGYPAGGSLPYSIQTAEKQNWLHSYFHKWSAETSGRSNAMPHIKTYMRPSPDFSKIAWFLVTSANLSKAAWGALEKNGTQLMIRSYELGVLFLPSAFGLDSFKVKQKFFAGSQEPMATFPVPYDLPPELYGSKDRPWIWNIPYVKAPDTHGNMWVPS
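E. coli-derived human Tdp1, 1 nM final. Cpd preinc 15 min RT; substrate 15 nM final, 5 min RT; AS bead mix 10 ug/ml final, 10 min RT. Signal loss = tyrosine-FITC cleavage. No-enzyme wells = max signal.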
The depositor's hits bear a star; ? = inconclusive; nt = not tested or not shown. Hits are enriched below; roughly 19% of the tested compounds scored in any of these assays. Unless noted, calls come from the whole dose curve; as a rule, active = well fitted curve in the direction sought with a large enough effect; inconclusive = small, poorly fitted or top-dose-only effect, or another doubt; inactive = no such curve, though single readings can be large; an effect the other way counts as inactive or inconclusive.

SMILES	IL-1B inflam inh	HepG2 viability	TGFb inhibitor	DT40 TDP1 CPT	TDP1 cell noCPT	TDP1 block
Cc1nn(CCCC(=O)NCCc2ccc(Cl)cc2)c(=O)c2nn(-c3ccccc3)c(C)c12	-7.9	-2.9%	6.7%	?	?	0.7%
CCOC(=O)c1ccccc1NC(=O)CCc1nc(-c2ccc(C)cc2)no1	nt	0.2%	3.3%	-25.3%	-26.3%	-5.0%
COc1cc(-c2cc3nc(NCCN(C)C)ccn3n2)cc(OC)c1OC	-8.7	-26.5%	8.0%	-18.8%	-20.6%	nt
Cc1ccc(C)c(NC(=O)C2CCCN(S(=O)(=O)c3c(C)nn(C)c3C)C2)c1 (configuration not stated)	23.4	-1.5%	-17.0%	?	18.4µM*	5.2%
Cc1ccc(SCc2nc(-c3ccc(C(=O)Nc4cc(C)ccc4C)cc3)oc2C)cc1	nt	-0.7%	9.5%	8.2µM*	8.2µM*	5.6%
O=C(Nc1ccccc1)Nc1ccc2nnsc2c1	-95.1*	-17.7%	?	20.6µM*	16.4µM*	-1.3%
Cc1n[nH]c(C)c1CCc1nc2c3ccccc3nc(SCC(=O)Nc3ccc(F)cc3)n2n1	nt	12.6µM*	?	18.4µM*	29.1µM*	0.5%
COc1ccc(-c2noc(CCC(=O)Nc3cc(OC)ccc3OC)n2)cc1	-5.7	-10.5%	?	-25.0%	20.6µM*	4.2%
CC(C)N1CCN(Cc2ccoc2)CC1CCO (configuration not stated)	41.9	-4.9%	-2.3%	-4.6%	0.9%	4.9%
O=C(Cc1ccc(Cl)c(Cl)c1)Nc1ccccc1N1CCOCC1	19.0	12.8%	-16.6%	23.1µM*	?	6.9%
COc1ccc(/C=N/NC(=O)C(=O)Nc2ccccn2)cc1OC	30.6	-4.2%	6.4%	15.5%	-14.5%	0.0%
C=CCn1c(C)cc(C(=O)COc2ccc(N(C)S(=O)(=O)c3ccc(NC(C)=O)cc3)cc2)c1C	-28.7	-32.1%	-18.3%	9.2µM*	5.8µM*	2.4%
CCOC(=O)C(=CNc1cc(Cl)c(-c2ccco2)c(Cl)c1)C(=O)OCC	-6.7	-20.9%	-24.4%	18.4µM*	11.6µM*	nt
CCc1ccc(S(=O)(=O)c2nnn3c2nc(N(C)Cc2ccccc2)c2cc(Cl)ccc23)cc1	nt	2.6%	-2.0%	-2.5%	-7.4%	-1.0%
CCOc1ccc(C(=O)Nc2cc(NC(=O)c3ccc(OCC)c(Cl)c3)cc(C(=O)O)c2)cc1Cl	22.2	-0.5%	4.4%	2.06µM*	-16.8%	nt
COc1ccc(NC(=O)Nc2cccc3c2O[C@@H](CN(C)CC2CCCCC2)[C@@H](C)CN([C@H](C)CO)C3=O)cc1	-1.3	-31.0%	-26.5%	23.1µM*	?	0.9%
CCOC(=O)c1c(C)[nH]c(C)c1S(=O)(=O)N1CCC(C(=O)NCc2cccc(OC)c2)CC1	nt	-4.0%	?	11.4%	3.6%	5.3%
O=C(c1ccco1)n1nc(-c2ccccc2)nc1NCc1ccc(F)cc1	nt	-14.3%	6.9%	nt	nt	1.1%
CC1=C(C(=O)Nc2ccccc2)C(c2ccccc2Cl)n2ncc(C(=O)Nc3cccc(C)c3)c2N1 (configuration not stated)	nt	-3.4%	-47.3%	?	18.4µM*	3.2%
CC(=O)Nc1cc(NC(C)=O)cc(C(=O)NCC2(N3CCOCC3)CCCCC2)c1	10.4	3.0%	11.2%	1.0%	3.2%	22.4µM*
